Assay results taken from the supplement of paper PMC11732987, “Enantioselective OTUD7B fragment discovery through chemoproteomics screening and high-throughput optimisation” (Communications Chemistry, 2025).

What was measured:
Experiment in all cases: log2 ratio of Biotin-Ahx-Ub-VS probe labelling (fragment/DMSO); higher = less target engagement (more negative = stronger competition), active = hit call of the paper (q ≤ 0.05, log2 ratio ≤ -1)
Conditions in all cases: compound concentration: 200 uM; treatment time: 3 h
[1] = target: T1, USP19 (UniProt O94966)
T1 sequence (whole entry): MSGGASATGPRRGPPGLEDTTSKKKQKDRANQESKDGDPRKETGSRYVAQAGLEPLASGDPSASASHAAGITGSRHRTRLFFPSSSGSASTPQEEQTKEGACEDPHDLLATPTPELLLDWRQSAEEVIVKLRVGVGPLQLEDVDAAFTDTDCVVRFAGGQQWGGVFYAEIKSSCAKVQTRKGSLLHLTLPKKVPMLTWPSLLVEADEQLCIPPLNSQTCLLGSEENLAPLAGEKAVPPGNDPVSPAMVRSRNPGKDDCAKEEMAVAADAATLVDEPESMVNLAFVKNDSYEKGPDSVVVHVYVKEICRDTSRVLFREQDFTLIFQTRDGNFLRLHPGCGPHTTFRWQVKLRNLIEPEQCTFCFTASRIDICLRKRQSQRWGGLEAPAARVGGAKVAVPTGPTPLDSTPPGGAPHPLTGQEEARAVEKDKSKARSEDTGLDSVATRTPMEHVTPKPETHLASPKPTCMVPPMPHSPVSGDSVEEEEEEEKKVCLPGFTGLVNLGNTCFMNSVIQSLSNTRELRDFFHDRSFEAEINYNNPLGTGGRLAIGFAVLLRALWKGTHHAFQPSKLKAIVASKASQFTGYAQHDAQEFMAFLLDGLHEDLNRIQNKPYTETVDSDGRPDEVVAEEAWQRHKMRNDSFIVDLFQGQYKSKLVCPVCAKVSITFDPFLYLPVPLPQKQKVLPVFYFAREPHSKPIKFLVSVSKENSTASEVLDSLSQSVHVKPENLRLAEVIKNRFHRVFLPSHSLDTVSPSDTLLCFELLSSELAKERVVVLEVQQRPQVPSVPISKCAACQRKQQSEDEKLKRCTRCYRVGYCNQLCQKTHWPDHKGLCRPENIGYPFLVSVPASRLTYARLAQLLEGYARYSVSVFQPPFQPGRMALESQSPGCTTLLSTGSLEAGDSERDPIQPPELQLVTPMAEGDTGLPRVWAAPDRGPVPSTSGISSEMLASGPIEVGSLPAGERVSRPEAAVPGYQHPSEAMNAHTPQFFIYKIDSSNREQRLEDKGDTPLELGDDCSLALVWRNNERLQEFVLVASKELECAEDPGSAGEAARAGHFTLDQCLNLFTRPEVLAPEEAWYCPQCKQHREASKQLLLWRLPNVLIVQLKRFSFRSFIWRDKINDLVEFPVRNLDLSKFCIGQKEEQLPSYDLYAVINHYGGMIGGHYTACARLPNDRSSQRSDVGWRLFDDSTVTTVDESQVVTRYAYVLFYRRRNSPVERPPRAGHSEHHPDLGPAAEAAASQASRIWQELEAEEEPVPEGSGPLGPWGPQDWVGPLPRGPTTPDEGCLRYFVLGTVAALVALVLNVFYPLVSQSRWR
Summary of the method: (§1)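 Average log2 ratios of fragment over vehicle were obtained by unpaired t-test from global-median-normalised Spectronaut label-free quantities. Proteins with ≥2 unique peptides were included. HEK293T lysate (495 µg per sample) was treated in triplicate with fragment at 200 µM or vehicle for 3 h, then with Biotin-Ahx-Ub-VS at 0.5 µM final for 1 h, and labelled DUBs were NeutrAvidin-enriched and run by diaPASEF LC-MS/MS.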

[2] = target: USP24 (UniProt Q9UPU5)
Summary of the method: as §1

[3] = target: T2, USP25 (UniProt Q9UHP3)
T2 sequence (whole entry): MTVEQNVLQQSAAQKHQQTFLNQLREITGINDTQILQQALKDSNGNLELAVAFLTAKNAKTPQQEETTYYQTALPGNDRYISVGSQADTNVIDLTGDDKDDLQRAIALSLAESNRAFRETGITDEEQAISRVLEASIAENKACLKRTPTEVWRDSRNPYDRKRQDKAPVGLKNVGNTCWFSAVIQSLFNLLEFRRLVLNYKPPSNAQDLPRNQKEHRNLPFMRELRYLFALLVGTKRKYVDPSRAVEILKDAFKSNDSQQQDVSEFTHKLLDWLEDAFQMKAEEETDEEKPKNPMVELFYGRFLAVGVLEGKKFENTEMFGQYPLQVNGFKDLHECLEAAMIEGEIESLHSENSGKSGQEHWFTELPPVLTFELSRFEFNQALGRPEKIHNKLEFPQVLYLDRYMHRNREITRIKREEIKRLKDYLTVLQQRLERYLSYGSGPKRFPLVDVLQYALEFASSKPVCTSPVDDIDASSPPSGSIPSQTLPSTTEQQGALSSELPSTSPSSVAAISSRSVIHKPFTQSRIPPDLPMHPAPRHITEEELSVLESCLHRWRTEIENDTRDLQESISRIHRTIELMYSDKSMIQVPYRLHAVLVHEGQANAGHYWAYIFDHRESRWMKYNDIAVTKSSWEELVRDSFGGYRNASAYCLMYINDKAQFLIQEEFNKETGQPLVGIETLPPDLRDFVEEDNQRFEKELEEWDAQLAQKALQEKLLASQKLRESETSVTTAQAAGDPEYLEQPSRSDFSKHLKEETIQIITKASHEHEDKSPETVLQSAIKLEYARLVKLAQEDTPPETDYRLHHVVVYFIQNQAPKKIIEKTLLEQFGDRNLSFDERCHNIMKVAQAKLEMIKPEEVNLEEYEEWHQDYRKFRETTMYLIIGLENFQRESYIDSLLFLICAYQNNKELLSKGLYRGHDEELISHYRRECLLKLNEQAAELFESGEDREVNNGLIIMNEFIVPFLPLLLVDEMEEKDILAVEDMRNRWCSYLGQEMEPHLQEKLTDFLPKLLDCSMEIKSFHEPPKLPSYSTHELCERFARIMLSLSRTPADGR
Summary of the method: as §1

[4] = target: T3, USP28 (UniProt Q96RU2)
T3 sequence (whole entry): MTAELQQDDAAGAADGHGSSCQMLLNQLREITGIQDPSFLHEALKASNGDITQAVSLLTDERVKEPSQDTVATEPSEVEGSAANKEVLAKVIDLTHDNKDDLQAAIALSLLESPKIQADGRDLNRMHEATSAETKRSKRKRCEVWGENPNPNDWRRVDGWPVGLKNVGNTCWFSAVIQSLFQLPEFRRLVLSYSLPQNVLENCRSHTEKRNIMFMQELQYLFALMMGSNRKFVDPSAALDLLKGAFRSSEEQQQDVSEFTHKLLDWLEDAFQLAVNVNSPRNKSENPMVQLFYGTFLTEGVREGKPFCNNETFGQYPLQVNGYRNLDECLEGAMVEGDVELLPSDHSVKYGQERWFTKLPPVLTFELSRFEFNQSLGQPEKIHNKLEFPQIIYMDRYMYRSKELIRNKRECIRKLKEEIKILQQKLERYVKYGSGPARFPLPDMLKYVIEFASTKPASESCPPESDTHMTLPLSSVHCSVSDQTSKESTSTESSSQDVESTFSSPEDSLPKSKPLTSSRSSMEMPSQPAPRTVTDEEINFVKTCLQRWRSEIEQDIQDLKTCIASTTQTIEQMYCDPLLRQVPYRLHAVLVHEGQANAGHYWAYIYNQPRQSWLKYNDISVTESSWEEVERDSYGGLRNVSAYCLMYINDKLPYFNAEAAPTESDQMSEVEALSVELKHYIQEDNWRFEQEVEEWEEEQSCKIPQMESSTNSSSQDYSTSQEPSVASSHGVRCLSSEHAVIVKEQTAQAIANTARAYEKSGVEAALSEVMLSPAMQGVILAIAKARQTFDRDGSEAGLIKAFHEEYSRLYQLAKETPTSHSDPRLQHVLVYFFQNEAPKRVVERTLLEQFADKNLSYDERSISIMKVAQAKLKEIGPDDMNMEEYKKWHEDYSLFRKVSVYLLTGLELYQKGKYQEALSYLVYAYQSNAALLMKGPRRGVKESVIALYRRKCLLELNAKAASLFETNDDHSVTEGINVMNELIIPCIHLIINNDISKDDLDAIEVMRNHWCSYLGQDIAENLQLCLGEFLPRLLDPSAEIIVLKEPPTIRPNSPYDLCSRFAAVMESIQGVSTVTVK
Summary of the method: as §1

Measured: log2 ratio of Biotin-Ahx-Ub-VS probe labelling

Chain of USP24 (Q9UPU5 whole entry): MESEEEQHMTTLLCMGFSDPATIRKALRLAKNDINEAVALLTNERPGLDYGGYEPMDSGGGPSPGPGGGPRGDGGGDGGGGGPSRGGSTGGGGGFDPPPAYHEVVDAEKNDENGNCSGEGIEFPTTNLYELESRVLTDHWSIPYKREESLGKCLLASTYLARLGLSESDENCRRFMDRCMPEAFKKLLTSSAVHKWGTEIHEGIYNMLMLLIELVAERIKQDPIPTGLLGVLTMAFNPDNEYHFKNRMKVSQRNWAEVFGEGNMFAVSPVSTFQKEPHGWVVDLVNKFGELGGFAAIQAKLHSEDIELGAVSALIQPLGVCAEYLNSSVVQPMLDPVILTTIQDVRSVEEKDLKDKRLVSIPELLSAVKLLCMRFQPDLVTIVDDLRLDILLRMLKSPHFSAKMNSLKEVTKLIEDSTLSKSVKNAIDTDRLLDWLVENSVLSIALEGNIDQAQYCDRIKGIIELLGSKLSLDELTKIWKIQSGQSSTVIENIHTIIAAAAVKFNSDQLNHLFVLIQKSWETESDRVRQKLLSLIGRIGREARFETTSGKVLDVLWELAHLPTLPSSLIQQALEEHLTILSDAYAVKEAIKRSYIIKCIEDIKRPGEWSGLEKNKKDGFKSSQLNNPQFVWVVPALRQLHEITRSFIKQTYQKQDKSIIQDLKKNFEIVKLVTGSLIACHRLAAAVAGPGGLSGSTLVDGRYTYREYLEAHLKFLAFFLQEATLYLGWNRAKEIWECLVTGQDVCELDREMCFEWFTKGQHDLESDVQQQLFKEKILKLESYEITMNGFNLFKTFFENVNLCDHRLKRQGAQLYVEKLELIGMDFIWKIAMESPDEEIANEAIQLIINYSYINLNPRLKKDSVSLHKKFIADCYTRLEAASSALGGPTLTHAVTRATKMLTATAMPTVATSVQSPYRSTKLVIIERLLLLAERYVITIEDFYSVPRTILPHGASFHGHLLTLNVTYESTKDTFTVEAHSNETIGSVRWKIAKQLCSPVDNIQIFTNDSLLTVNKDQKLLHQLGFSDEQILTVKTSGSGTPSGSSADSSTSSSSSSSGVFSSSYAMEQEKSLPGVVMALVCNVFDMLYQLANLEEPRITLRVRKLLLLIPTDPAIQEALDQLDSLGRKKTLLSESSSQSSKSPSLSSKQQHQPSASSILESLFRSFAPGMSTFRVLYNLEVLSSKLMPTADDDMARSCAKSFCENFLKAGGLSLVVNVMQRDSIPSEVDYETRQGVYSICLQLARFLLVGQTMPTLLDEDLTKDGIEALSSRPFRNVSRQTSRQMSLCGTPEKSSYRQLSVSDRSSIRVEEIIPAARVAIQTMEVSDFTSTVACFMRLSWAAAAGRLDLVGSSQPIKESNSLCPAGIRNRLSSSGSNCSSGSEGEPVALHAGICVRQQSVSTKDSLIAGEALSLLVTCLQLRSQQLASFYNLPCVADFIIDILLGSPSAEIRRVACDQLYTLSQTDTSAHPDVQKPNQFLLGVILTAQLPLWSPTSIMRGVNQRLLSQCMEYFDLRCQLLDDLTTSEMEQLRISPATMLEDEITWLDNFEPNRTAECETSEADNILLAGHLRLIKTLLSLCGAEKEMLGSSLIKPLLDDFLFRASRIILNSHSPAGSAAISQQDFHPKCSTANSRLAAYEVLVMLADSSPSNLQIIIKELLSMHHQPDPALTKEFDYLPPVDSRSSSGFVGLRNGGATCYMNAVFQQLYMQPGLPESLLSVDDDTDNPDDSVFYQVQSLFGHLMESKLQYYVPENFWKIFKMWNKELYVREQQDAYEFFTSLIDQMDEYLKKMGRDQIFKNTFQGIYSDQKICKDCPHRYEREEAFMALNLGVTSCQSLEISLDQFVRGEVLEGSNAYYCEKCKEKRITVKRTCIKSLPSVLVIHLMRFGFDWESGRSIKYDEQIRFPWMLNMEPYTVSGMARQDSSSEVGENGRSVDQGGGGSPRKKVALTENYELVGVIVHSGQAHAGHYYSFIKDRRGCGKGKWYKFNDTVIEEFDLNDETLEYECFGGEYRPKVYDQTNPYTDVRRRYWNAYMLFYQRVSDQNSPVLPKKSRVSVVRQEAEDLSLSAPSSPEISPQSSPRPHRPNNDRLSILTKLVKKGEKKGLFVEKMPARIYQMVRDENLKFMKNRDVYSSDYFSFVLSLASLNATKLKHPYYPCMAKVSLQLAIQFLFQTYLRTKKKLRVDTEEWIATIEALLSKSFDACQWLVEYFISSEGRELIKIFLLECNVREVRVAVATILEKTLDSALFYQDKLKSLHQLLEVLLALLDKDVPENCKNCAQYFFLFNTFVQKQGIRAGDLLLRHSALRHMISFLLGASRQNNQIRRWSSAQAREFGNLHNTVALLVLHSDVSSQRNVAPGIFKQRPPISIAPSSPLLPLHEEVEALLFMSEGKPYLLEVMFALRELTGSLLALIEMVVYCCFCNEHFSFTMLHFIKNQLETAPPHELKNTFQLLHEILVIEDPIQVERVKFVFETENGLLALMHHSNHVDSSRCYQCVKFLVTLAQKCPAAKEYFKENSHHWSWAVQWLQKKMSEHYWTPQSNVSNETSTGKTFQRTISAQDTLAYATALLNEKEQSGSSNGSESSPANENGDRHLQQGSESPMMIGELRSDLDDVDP

COCC1C=CCCN1C(=O)CCl (centres undefined)
inactive: [1] -0.24 | [2] -0.137 | [3] -0.32 | [4] -0.342
